Source: PubChem BioAssay
Mdm2 MdmX PPI – inhibitors of human Mdm2-MdmX association, primary screen, cell-based, luminescence, split luciferase, SaOS-2, uHTS | Protein Mdm4 (Homo sapiens) + E3 ubiquitin-protein ligase Mdm2 (Homo sapiens), … | SaOS-2 split-luciferase Mdm2/MdmX complementation | inhibition, % at 8 µM | hit rate 3% among 330,000 | AID 485346, 2010;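 active = inhibition of at least 50% at 8 µM in the primary screen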
Target sequence (O15151 whole entry, looked up): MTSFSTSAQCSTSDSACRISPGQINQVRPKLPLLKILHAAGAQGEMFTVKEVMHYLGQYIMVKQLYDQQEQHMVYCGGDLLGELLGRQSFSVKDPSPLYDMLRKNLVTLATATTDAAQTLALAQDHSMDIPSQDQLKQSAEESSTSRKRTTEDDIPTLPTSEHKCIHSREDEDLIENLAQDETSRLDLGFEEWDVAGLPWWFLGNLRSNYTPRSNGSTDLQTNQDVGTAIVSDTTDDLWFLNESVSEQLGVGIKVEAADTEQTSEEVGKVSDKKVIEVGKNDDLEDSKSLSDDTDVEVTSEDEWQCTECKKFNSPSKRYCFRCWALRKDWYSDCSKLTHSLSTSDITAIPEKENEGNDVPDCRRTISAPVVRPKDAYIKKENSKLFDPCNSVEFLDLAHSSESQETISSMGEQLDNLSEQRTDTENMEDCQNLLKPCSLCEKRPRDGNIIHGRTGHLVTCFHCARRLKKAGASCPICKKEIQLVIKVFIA
Target sequence (Q00987 whole entry, looked up): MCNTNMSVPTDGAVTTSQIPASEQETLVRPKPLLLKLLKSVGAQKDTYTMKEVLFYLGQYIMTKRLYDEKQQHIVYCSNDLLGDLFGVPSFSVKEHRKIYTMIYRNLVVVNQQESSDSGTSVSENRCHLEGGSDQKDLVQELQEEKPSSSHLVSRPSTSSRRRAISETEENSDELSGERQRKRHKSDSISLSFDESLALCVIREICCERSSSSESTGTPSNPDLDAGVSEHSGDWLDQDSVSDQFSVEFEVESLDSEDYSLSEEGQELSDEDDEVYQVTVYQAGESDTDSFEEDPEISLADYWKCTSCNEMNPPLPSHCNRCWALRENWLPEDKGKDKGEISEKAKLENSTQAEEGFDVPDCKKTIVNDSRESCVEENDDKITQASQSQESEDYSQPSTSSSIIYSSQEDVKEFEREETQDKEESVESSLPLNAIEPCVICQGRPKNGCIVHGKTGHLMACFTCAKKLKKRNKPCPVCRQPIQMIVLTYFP
Calb FLC – C. albicans growth inhibition with fluconazole, primary screen, CaCi-2 strain, Alamar Blue fluorescence. C. albicans CaCi-2 (fluconazole-resistant clinical isolate) + fluconazole, 48 h. growth inhibition, % (no concentration beside the values). hit rate 0.57% among 300,000. AID 1979, 2009;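 active = growth inhibition above about 58% in most replicates, limit read from the data, passing the limit was not always enough; inconclusive = exactly half the replicates above a set limit; inactive = most replicates below a set limit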;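 also: all wells also contain fluconazole at 8 µg/ml as a sub-toxic cotreatment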
Beta apoptosis – inhibitors of cytokine-induced beta cell apoptosis, primary screen, luminescence. INS-1E cytokine-induced death, ATP luminescence, 48 h; percent of positive-control rescue, neutral wells zero. protection from apoptosis, % (concentration not given with the values). hit rate 0.8% among 300,000. AID 435005, 2010;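 active = Every replicate reaches about 75%, or at least half do and their mean reaches it too, limit read from the data; inconclusive = At least half of replicates reach the limit but their mean does not; inactive = Under half of replicates reach the limit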;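 also: higher means more ATP so stronger rescue from cytokine killing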
CSC inhib – cancer stem cell viability inhibitors, primary screen, luminescence; cancer stem cell-like cells viability; inhibition, % at 7.5 µM; hit rate 1.1% among 300,000; AID 2717, 2010; in the data active = inhibition above about 75%; inconclusive = no clear call, values can overlap the other calls; tested in HMLE shEcad cells
SKKanGAS inh – S. pyogenes SKKanGAS growth inhibitors in kanamycin, primary screen, streptokinase expression inhibitor project, SKKanGAS strain, BacTiter-Glo luminescence; 6 h; inhibition, % at 7.5 µM; hit rate 1.3% among 300,000; AID 1662, 2009;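 active = mean replicate score, as percent of positive control median, at least 50; inconclusive = mean below 50 but one replicate at or above 50; inactive = mean and every replicate below 50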;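 also: strain carries kanamycin resistance gene driven by streptokinase promoter and grows in 40 µg/ml kanamycin; loss of luminescence reflects streptokinase promoter inhibition or plain growth inhibition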
MPTP block – mitochondrial permeability transition pore inhibitors, primary screen, biochemical, isolated mouse mitochondria, absorbance; Ca2+ swelling absorbance, 30 min; inhibition, % at 10 µM; hit rate 1.4% among 360,000; AID 602449, 2012;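 active = inhibition of 50% or more, scaled per plate between neutral and stimulator controls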
A number is an active result. Most compounds without a hit are left out; they make up all but 5.4% or so of the library.

For CN1/C(=C\C(=S)NC(=O)c2ccc([N+](=O)[O-])cc2)C(C)(C)c2ccccc21 the results were Mdm2 MdmX PPI inactive, Calb FLC inconclusive, Beta apoptosis 103, CSC inhib inactive, SKKanGAS inh inactive and MPTP block inactive.
Screening c1ccc(CSc2nnc3ccc(-c4cccs4)nn23)nc1 returned Mdm2 MdmX PPI inactive, Calb FLC inactive, Beta apoptosis inactive, CSC inhib inactive, SKKanGAS inh inactive and MPTP block inactive.
`Fc1ccc(CSc2ncnc3sc4c(c23)CCCC4)cc1` gave Mdm2 MdmX PPI inactive, Calb FLC inactive, Beta apoptosis inactive, CSC inhib inactive, SKKanGAS inh 77 and MPTP block inactive.
Nc1c(Cl)cc(C2=NCCn3c2c2ccc([N+](=O)[O-])cc2[n+]3[O-])cc1Cl was read as Mdm2 MdmX PPI inactive, Calb FLC inactive, Beta apoptosis inactive, CSC inhib inactive, SKKanGAS inh 68 and MPTP block inactive.
CC1(c2ccc(O)cc2)NC(=O)N(c2ccccc2)N1 (configuration not stated) was read as Mdm2 MdmX PPI inactive, Calb FLC inactive, Beta apoptosis inactive, CSC inhib 109, SKKanGAS inh inactive and MPTP block inactive.
`Cc1ccc(C(C)NC(=S)NC2CCCCC2)cc1C` (configuration not stated) gave Mdm2 MdmX PPI inactive, Calb FLC inactive, Beta apoptosis inactive, CSC inhib inactive, SKKanGAS inh inactive and MPTP block inactive.
COc1ccc(C(=O)c2coc3c2C(=O)C(=O)c2ccccc2-3)cc1 was read as Mdm2 MdmX PPI inactive, Calb FLC inactive, Beta apoptosis inactive, CSC inhib inactive, SKKanGAS inh 58 and MPTP block inactive.
For Cc1ccc(C(=O)c2nc(C(=O)NCCO)nc3ccccc23)cc1 the results were Mdm2 MdmX PPI inactive, Beta apoptosis inactive, CSC inhib inactive and MPTP block inactive.
`COc1ccc(OC)c(-c2csc(NC(=O)C3COc4ccccc4O3)n2)c1` (configuration not stated) gave Mdm2 MdmX PPI inactive, Calb FLC inactive, Beta apoptosis inactive, CSC inhib inactive, SKKanGAS inh inactive and MPTP block inactive.
Screening COc1cc(C(=O)NC(=S)NNC(=O)c2ccc3c(c2)OCO3)cc(OC)c1OC returned Mdm2 MdmX PPI inactive, Calb FLC inactive, Beta apoptosis inactive, CSC inhib inactive, SKKanGAS inh 70 and MPTP block inactive.
`Cc1ccc(Nc2cc(C)nc(-c3ccccc3O)n2)cc1` gave Mdm2 MdmX PPI inactive, Calb FLC inactive, Beta apoptosis inactive, CSC inhib inactive, SKKanGAS inh inactive and MPTP block inactive.
Screening CCOc1ccccc1NC(=O)C1C2CCC3C(CCC21)C3(Cl)Cl (configuration not stated) returned Mdm2 MdmX PPI inactive, Calb FLC inactive, Beta apoptosis inactive, CSC inhib inactive, SKKanGAS inh inactive and MPTP block inactive.
CCn1cc(C(=O)O)c(=O)c2cc(F)c(N3CCN(C(=S)NC(=O)c4cc(OC)cc(OC)c4)CC3)cc21 was read as Mdm2 MdmX PPI inactive, Calb FLC inconclusive, Beta apoptosis inactive, CSC inhib inactive, SKKanGAS inh inconclusive and MPTP block inactive.
Screening C/C(=N\NC(=O)c1cc(C2CC2)nc2ccccc12)c1ccc(C)s1 returned Mdm2 MdmX PPI inactive, Calb FLC inactive, Beta apoptosis inactive, CSC inhib inactive, SKKanGAS inh inactive and MPTP block inactive.
O=C(NCc1cccs1)c1cc(-c2ccccc2)nc2ccccc12 was read as Mdm2 MdmX PPI inactive, Calb FLC inactive, Beta apoptosis inactive, CSC inhib inactive, SKKanGAS inh inactive and MPTP block inactive.
Oc1ccc(Cl)cc1C1=NNC(c2cc(Br)cc3c2OCOC3)C1 (configuration not stated) was read as Mdm2 MdmX PPI inactive, Calb FLC 70, Beta apoptosis inactive, CSC inhib inactive, SKKanGAS inh inactive and MPTP block inactive.
O=C(/C=C/c1ccccc1)NNc1ccc(Cl)cc1 was read as Mdm2 MdmX PPI inactive, Calb FLC 97.3, Beta apoptosis inactive, CSC inhib 96.2, SKKanGAS inh inactive and MPTP block inactive.
O=[N+]([O-])c1ccc(N=Nc2c(Cl)cc(O)cc2Cl)cc1 was read as Calb FLC inconclusive, Beta apoptosis 122, CSC inhib 110, SKKanGAS inh 50 and MPTP block inactive.
For CCc1ccc(S(=O)(=O)Nc2cc(SCC(=O)O)c(O)c3ccccc23)cc1 the results were Mdm2 MdmX PPI inactive, Calb FLC inactive, Beta apoptosis inactive, CSC inhib 114, SKKanGAS inh inactive and MPTP block inactive.
